Results filed as inconclusive are left out. The source made the active and inactive calls. The call rests on the fitted dose curve; in most records, active means well fitted cell-killing curve with a large enough effect; inconclusive means small, poorly fitted or top-dose-only effect, or effect the other way; inactive means flat fitted curve, though single readings scatter.
Tests used:
Assay in all cases: Primary qHTS to identify gynecologic anti-cancer compounds using libraries of approved drugs and bioactive compounds (AID 1345084); further: nearly all actives have a fitted effect of over 55% in size
Details in all cases: Gynecologic cancer cell panel viability, ATPlite luminescence, 48 h; series mostly up to 57.5 µM
OV90 = tested on: OV90
How it was run: (§1)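 Luminescence from the ATPlite ATP-monitoring reagent indicates viable cell number; lower signal means cytotoxicity. Cells received compound 16 h after seeding and were exposed for 48 h across five concentrations.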

PA-1 = tested on: PA-1
How it was run: as §1

SKOV3 = tested on: SKOV3
How it was run: as §1

Tov-21-G = tested on: Tov-21-G
How it was run: as §1

Tov112D = tested on: Tov112D
How it was run: as §1
On the % scale 0 is the no-effect control and ±100 the full control effect.

CN1CCN(c2nc(-c3ccc(C(=O)NC4(C(=O)NCC#N)CCCCC4)cc3)cs2)CC1
inactive: Potency (OV90) | Potency (PA-1) | Potency (SKOV3) | Potency (Tov-21-G) | Potency (Tov112D)

COc1ccc(C(=O)OC2C3C=COC(OC4OC(CO)C(O)C(O)C4O)C3C3(CO)OC23)cc1OC (stereo not given)
inactive: Potency (OV90) | Potency (PA-1) | Potency (SKOV3) | Potency (Tov-21-G) | Potency (Tov112D)

CC(C)c1cc2c(c(O)c1O)[C@@]13CCCC(C)(C)C1[C@@H](O)[C@@H]2OC3=O (stereo not given in full)
inactive: Potency (OV90) | Potency (PA-1) | Potency (SKOV3) | Potency (Tov-21-G) | Potency (Tov112D)

CC1(O)CCC2C(C3C1CCC3(C)O)C2(C)C (stereo not given)
inactive: Potency (OV90) | Potency (PA-1) | Potency (SKOV3) | Potency (Tov-21-G) | Potency (Tov112D)

COC(=O)[C@]1(C)CCC[C@@]2(C)[C@@H]3CC[C@@H]4C[C@@]3(CC[C@@H]21)C[C@H]4C(=O)O
inactive: Potency (OV90) | Potency (PA-1) | Potency (SKOV3) | Potency (Tov-21-G) | Potency (Tov112D)

CC1=C2C(=O)C=C(CO[C@@H]3O[C@H](CO)[C@@H](O)[C@H](O)[C@H]3O)[C@@H]2[C@H]2OC(=O)[C@H](C)[C@@H]2CC1
inactive: Potency (OV90) | Potency (PA-1) | Potency (SKOV3) | Potency (Tov-21-G) | Potency (Tov112D)

C=C1CC23CC(=O)C4C(CO)(CO)CCCC4(C)C2CCC1C3 (stereo not given)
inactive: Potency (OV90) | Potency (PA-1) | Potency (SKOV3) | Potency (Tov-21-G) | Potency (Tov112D)

CN(C)c1ccc(C2O[C@@H](c3ccccc3)C[C@H](c3ccccc3)O2)cc1 (stereo not given in full)
inactive: Potency (OV90) | Potency (PA-1) | Potency (SKOV3) | Potency (Tov-21-G) | Potency (Tov112D)

CC(C)(OC1OC(CO)C(O)C(O)C1O)C1CCC(O)(CO)C2CC(=O)C(C)(O)C2C1 (stereo not given)
inactive: Potency (OV90) | Potency (PA-1) | Potency (SKOV3) | Potency (Tov-21-G) | Potency (Tov112D)

C[C@@H]1O[C@@H](O[C@H]2[C@H](O)[C@@H](O)[C@H](OC[C@H]3O[C@@H](OC(=O)[C@]45CCC(C)(C)C[C@H]4C4=CCC6[C@@]7(C)C[C@@H](O)[C@H](O)[C@@](C)(CO)C7[C@H](O)C[C@@]6(C)[C@]4(C)CC5)[C@H](O)[C@@H](O)[C@@H]3O)O[C@@H]2CO)[C@H](O)[C@H](O)[C@H]1O (stereo not given in full)
inactive: activity change, negative = cytotoxicity (OV90) -3.81% [at 11.6 µM] | activity change, negative = cytotoxicity (PA-1) 2.94% [at 11.6 µM] | activity change, negative = cytotoxicity (SKOV3) -6.07% [at 11.6 µM] | activity change, negative = cytotoxicity (Tov-21-G) -3.2% [at 11.6 µM] | activity change, negative = cytotoxicity (Tov112D) -3.4% [at 11.6 µM]

CC1OC(OC2C(OC(=O)[C@]34CCC(C)(C)C[C@H]3C3=CCC5[C@@]6(C)CC[C@H](OC7OC(C(=O)O)C(O)C(O)C7O)C(C)(C)C6CC[C@@]5(C)[C@]3(C)CC4O)OC(CO)C2O)C(O)C(O)C1OC1OCC(O)C(O)C1O (stereo not given in full)
inactive: activity change, negative = cytotoxicity (OV90) -5.89% [at 11.6 µM] | activity change, negative = cytotoxicity (PA-1) 30.3% [at 11.6 µM] | activity change, negative = cytotoxicity (SKOV3) -0.208% [at 11.6 µM] | activity change, negative = cytotoxicity (Tov-21-G) 5.56% [at 11.6 µM] | activity change, negative = cytotoxicity (Tov112D) -3.39% [at 11.6 µM]

CC(=O)/C=C/C1C(C)CC(O[C@@H]2O[C@H](CO)[C@@H](O)[C@H](O)[C@H]2O)CC1(C)C (stereo not given in full)
inactive: Potency (OV90) | Potency (PA-1) | Potency (SKOV3) | Potency (Tov-21-G) | Potency (Tov112D)

CC(=O)OC1CC2C(C)(C)C(=O)C=CC2(C)C2CC(=O)C3=C(CCC3C3=CC(O)OC3=O)C12C (stereo not given)
inactive: Potency (OV90) | Potency (PA-1) | Potency (SKOV3) | Potency (Tov-21-G) | Potency (Tov112D)

C/C=C1/[C@H](O[C@@H]2O[C@H](CO)[C@@H](O)[C@H](O)[C@H]2O)OC=C2C(=O)O[C@@H]3C[C@@H](C(C)CO)[C@H](COC(=O)C[C@H]21)[C@H]3C (stereo not given in full)
inactive: Potency (OV90) | Potency (PA-1) | Potency (SKOV3) | Potency (Tov-21-G) | Potency (Tov112D)

NC(=O)[C@H](Cc1ccccc1)NC(=O)[C@H](CCCN=C(N)N)NC(=O)C12CC3CC(CC(C3)C1)C2
inactive: activity change, negative = cytotoxicity (OV90) -0.378% [at 11.6 µM] | activity change, negative = cytotoxicity (PA-1) 5.55% [at 11.6 µM] | activity change, negative = cytotoxicity (SKOV3) 6.06% [at 11.6 µM] | activity change, negative = cytotoxicity (Tov-21-G) 4.32% [at 11.6 µM] | activity change, negative = cytotoxicity (Tov112D) -1.65% [at 11.6 µM]

C=C1CCC2(C(=O)OC3OC(CO)C(O)C(O)C3O)CCC3(C)C(=CCC4C5(C)CCC(OC6OC(CO)C(OC7OC(C)C(O)C(O)C7O)C(OC7OCC(O)C(O)C7O)C6O)C(C)(C)C5CCC43C)C2C1 (stereo not given)
inactive: activity change, negative = cytotoxicity (OV90) 9.22% [at 11.6 µM] | activity change, negative = cytotoxicity (PA-1) 18.7% [at 11.6 µM] | activity change, negative = cytotoxicity (SKOV3) 24.5% [at 11.6 µM] | activity change, negative = cytotoxicity (Tov-21-G) 0.21% [at 11.6 µM] | activity change, negative = cytotoxicity (Tov112D) 9.24% [at 11.6 µM]

Cc1ccc(Nc2nnc(-c3ccc([N+](=O)[O-])cc3)o2)cc1Cl
inactive: Potency (OV90) | Potency (PA-1) | Potency (SKOV3) | Potency (Tov-21-G) | Potency (Tov112D)

COc1cc(O)cc2c1C(=O)OC(C)C2 (stereo not given)
inactive: Potency (OV90) | Potency (PA-1) | Potency (SKOV3) | Potency (Tov-21-G) | Potency (Tov112D)

CC1(C)CC[C@]2(C(=O)O)CC[C@]3(C)C(=CCC4[C@@]5(C)CC[C@H](O[C@@H]6O[C@H](C(=O)O)[C@@H](O)[C@H](O)[C@H]6O)C(C)(C)C5CC[C@]43C)C2C1 (stereo not given in full)
inactive: Potency (OV90) | Potency (PA-1) | Potency (SKOV3) | Potency (Tov-21-G) | Potency (Tov112D)

O=C(OCC1OC(Oc2ccc(O)cc2COC(=O)C2(O)C(O)CCC(=O)C2OC(=O)C2C=CCC2)C(OC(=O)C2C=CCC2)C(O)C1O)C1C=CCC1 (stereo not given)
inactive: Potency (OV90) | Potency (PA-1) | Potency (SKOV3) | Potency (Tov-21-G) | Potency (Tov112D)

CC(=O)OCC1OC(O[C@H]2CC[C@]34C[C@]35CC(O)[C@]3(C)[C@@H]([C@H](C)CC/C=C(\C)C(=O)O)C(O)C[C@@]3(C)C5CC[C@H]4C2(C)C)C(O)C(O)C1OC1OCC(O)C(O)C1O (stereo not given in full)
inactive: activity change, negative = cytotoxicity (OV90) -7.9% [at 11.6 µM] | activity change, negative = cytotoxicity (PA-1) -0.531% [at 11.6 µM] | activity change, negative = cytotoxicity (SKOV3) -12.1% [at 11.6 µM] | activity change, negative = cytotoxicity (Tov-21-G) 4.53% [at 11.6 µM] | activity change, negative = cytotoxicity (Tov112D) 2.89% [at 11.6 µM]

O=C(OCC1=C[C@@H](O)[C@@H]2C=CO[C@@H](O[C@@H]3O[C@H](CO)[C@@H](O)[C@H](O)[C@H]3O)[C@H]12)c1ccc(O)cc1
inactive: Potency (OV90) | Potency (PA-1) | Potency (SKOV3) | Potency (Tov-21-G) | Potency (Tov112D)

CC1=C(CO)C2(C)CCCC(C)(C)C2C(O)C1O (stereo not given)
inactive: Potency (OV90) | Potency (PA-1) | Potency (SKOV3) | Potency (Tov-21-G) | Potency (Tov112D)

Cc1oc(S(=O)(=O)N2CCCCC2)cc1NC(=O)Nc1ccccc1
inactive: Potency (OV90) | Potency (PA-1) | Potency (SKOV3) | Potency (Tov-21-G) | Potency (Tov112D)

C=C1CC[C@H]2[C@@](C)(CCC(O)[C@@]2(C)CO)[C@@H]1/C=C/C(=C\C(=O)O)C(=O)O (stereo not given in full)
inactive: Potency (OV90) | Potency (PA-1) | Potency (SKOV3) | Potency (Tov-21-G) | Potency (Tov112D)

Cc1cn(-c2cc(NC(=O)c3ccc(C)c(Nc4nccc(-c5cnccn5)n4)c3)cc(C(F)(F)F)c2)cn1
inactive: Potency (OV90) | Potency (PA-1) | Potency (SKOV3) | Potency (Tov-21-G) | Potency (Tov112D)

COc1cc2c(cc1O)C(c1ccc(O)cc1)C(C)C(C)C2 (stereo not given)
inactive: Potency (OV90) | Potency (PA-1) | Potency (SKOV3) | Potency (Tov-21-G) | Potency (Tov112D)

CC1CCC2C(C)(C)C(O)C(O)CC2(C)C12Cc1c(O)cc(CO)c(C=O)c1O2 (stereo not given)
inactive: Potency (OV90) | Potency (PA-1) | Potency (SKOV3) | Potency (Tov-21-G) | Potency (Tov112D)

C/C=C(/C)C(=O)O[C@H]1C[C@]2(C)O[C@@H]2[C@@H](OC(C)=O)[C@@]2(C)CC[C@@](O)(C(C)C)[C@H]12
inactive: Potency (OV90) | Potency (PA-1) | Potency (SKOV3) | Potency (Tov-21-G) | Potency (Tov112D)

Cc1cc(CO)c(O)c(C(=O)CC2CC(=O)NC(=O)C2)c1
inactive: Potency (OV90) | Potency (PA-1) | Potency (SKOV3) | Potency (Tov-21-G) | Potency (Tov112D)

CC(=O)/C=C/C1(O)C(C)CC(O[C@@H]2O[C@H](CO)[C@@H](O)[C@H](O)[C@H]2O)CC1(C)C (stereo not given in full)
inactive: Potency (OV90) | Potency (PA-1) | Potency (SKOV3) | Potency (Tov-21-G) | Potency (Tov112D)

COc1ccc(/C=C/C(=O)O[C@@H]2[C@@H](O)[C@@H](O)[C@H](O[C@H]3[C@@H]4C=CO[C@@H](O[C@@H]5O[C@H](CO)[C@@H](O)[C@H](O)[C@H]5O)[C@@H]4[C@@]4(CO)O[C@@H]34)O[C@H]2C)cc1
inactive: Potency (OV90) | Potency (PA-1) | Potency (SKOV3) | Potency (Tov-21-G) | Potency (Tov112D)

Cc1ccc([C@@H]2CC=C(C(=O)O)[C@H](c3ccc(C(C)(C)C)cc3)N2S(=O)(=O)c2ccc(C)cc2)cc1
inactive: Potency (OV90) | Potency (PA-1) | Potency (SKOV3) | Potency (Tov-21-G) | Potency (Tov112D)

CC(=O)O[C@@H]1C[C@@H](C)[C@](O)(CCC2=CC(=O)OC2)[C@@]2(C)CCCC(C)(C)C12 (stereo not given in full)
inactive: Potency (OV90) | Potency (PA-1) | Potency (SKOV3) | Potency (Tov-21-G) | Potency (Tov112D)

C=Cc1ccc(O[C@@H]2O[C@H](CO[C@@H]3O[C@@H](C)[C@H](O)[C@@H](O)[C@H]3O)[C@@H](O)[C@H](O)[C@H]2O)cc1
inactive: Potency (OV90) | Potency (PA-1) | Potency (SKOV3) | Potency (Tov-21-G) | Potency (Tov112D)

O=C(/C=C/c1ccc(O)cc1)OCC1OC(O)C(OC2OC(CO)C(O)C(O)C2O)C(O)C1O (stereo not given)
inactive: Potency (OV90) | Potency (PA-1) | Potency (SKOV3) | Potency (Tov-21-G) | Potency (Tov112D)

COc1cc(O)c(C(=O)O)c(CCc2ccccc2)c1
inactive: Potency (OV90) | Potency (PA-1) | Potency (SKOV3) | Potency (Tov-21-G) | Potency (Tov112D)

CC1(C)C[C@@H]2[C@H](C1)[C@@]1(C)C[C@]13C(O)OC[C@]3(O)[C@H]2O (stereo not given in full)
inactive: Potency (OV90) | Potency (PA-1) | Potency (SKOV3) | Potency (Tov-21-G) | Potency (Tov112D)
